# Results as given in PubChem BioAssay (NCI).
# About 79,000 compounds went through this panel and 15% of them were active in at least one assay; those are over-represented in the sample as a whole. Values without a mark were called inactive. Active and inactive are the calls of the source. Rule as the data show it: active = growth inhibition above about 70%; inactive = the rest.
# Key:
# [1] = NCI Yeast Anticancer Drug Screen. Data for the rad52 strain (AID 147);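 also: 0% = growth of vehicle-treated control cultures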; details: S. cerevisiae rad52 mutant growth inhibition, hits give high values
# Method in brief: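 The repair-mutant yeast strain was incubated with compounds, then growth was read and inhibition derived relative to vehicle.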
# [2] = NCI Yeast Anticancer Drug Screen. Data for the wt1 strain (AID 149);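 also: 0% = growth of vehicle-treated wt1 cultures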; details: S. cerevisiae wt1 strain (SPY 50644) growth inhibition, hits give high values
# Method in brief: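 Growth inhibition read against vehicle controls after compound exposure of the wt1 yeast strain.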
# [3] = NCI Yeast Anticancer Drug Screen. Data for the rad50EPP+ strain (AID 151);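 also: 0% = growth of vehicle-treated control cultures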; details: S. cerevisiae rad50 mutant strain, hits give high values
# Method in brief: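 Vehicle-normalised growth inhibition; rad50EPP+ yeast strain, altered in DNA damage repair, compound-treated.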
# [4] = NCI Yeast Anticancer Drug Screen. Data for the mgt1 strain (AID 153); details: S. cerevisiae mgt1 mutant growth inhibition, hits give high values
# Method in brief: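 Vehicle-normalized growth inhibition is determined in mgt1 yeast, a strain selected for a defined alteration in DNA repair or cell cycle control.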
# [5] = NCI Yeast Anticancer Drug Screen. Data for the rad50 strain (AID 155);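 also: 0% = growth of vehicle-only cultures of the same strain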; details: S. cerevisiae rad50 strain growth inhibition, hits give high values
# Method in brief: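 Readout: growth inhibition relative to vehicle-treated cultures. Compound exposure was carried out in a genetically defined yeast strain deficient in DNA damage repair.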
# [6] = NCI Yeast Anticancer Drug Screen. Data for the mec2-1 strain (AID 157); details: S. cerevisiae mec2-1 strain, hits give high values
# Method in brief: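 Mutant yeast (mec2-1) grown with compound; growth inhibition relative to vehicle control reported.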
# [7] = NCI Yeast Anticancer Drug Screen. Data for the sgs1 mgt1 strain (AID 161);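 also: 0% = growth of cultures given vehicle only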; details: S. cerevisiae sgs1 mgt1 strain, hits give high values
# Method in brief: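 Compounds are added to genetically altered yeast, and growth is compared with cultures given vehicle alone to give percent inhibition.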
# [8] = NCI Yeast Anticancer Drug Screen. Data for the CLN2oe strain (AID 163);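 also: 0% = growth of vehicle-only control cultures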; details: S. cerevisiae CLN2oe strain, hits give high values
# Method in brief: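 Compounds are applied to yeast harbouring a defined cell-cycle control change; reduced growth compared with vehicle-treated controls gives the value.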
# [9] = NCI Yeast Anticancer Drug Screen. Data for the cln2 rad14 strain (AID 165);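 also: 0% = growth equal to vehicle treated cultures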; details: S. cerevisiae cln2 rad14 strain, hits give high values
# Method in brief: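 Readout is yeast growth inhibition versus vehicle-treated controls, using a strain with cln2 and rad14 alterations exposed to compound.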
# [10] = NCI Yeast Anticancer Drug Screen. Data for the bub3 strain (AID 167); details: S. cerevisiae bub3 mutant strain, hits give high values
# Method in brief: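 Readout: yeast growth inhibition, expressed relative to vehicle-only wells. The test organism is a mutant strain from a panel with lesions in DNA repair or checkpoint genes.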
# [11] = NCI Yeast Anticancer Drug Screen. Data for the wt2 strain (AID 169);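 also: 0% = growth of vehicle-treated yeast cultures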; details: S. cerevisiae wt2 strain growth inhibition, hits give high values
# Method in brief: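 Against vehicle-treated controls, the growth of yeast exposed to each compound was compared, and the inhibition was recorded.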
# [12] = NCI Yeast Anticancer Drug Screen. Data for the mlh1 strain (AID 171);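 also: 0% = growth of vehicle-treated control cultures of the same strain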; details: S. cerevisiae mlh1 strain growth inhibition, hits give high values
# Method in brief: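 Measured: yeast growth. Reference: vehicle-treated controls. Organism: strain with a defined alteration affecting DNA damage repair or cell cycle control, treated with compound.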
# [13] = NCI Yeast Anticancer Drug Screen. Data for the sgs1 strain (AID 173);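 also: 0% = growth of vehicle-only control cultures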; details: S. cerevisiae sgs1 mutant, hits give high values
# Method in brief: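 Each compound was added to cultures of the altered yeast strain. Growth was recorded, and inhibition was derived by comparison with vehicle controls.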
# [14] = NCI Yeast Anticancer Drug Screen. Data for the mlh1 rad18 strain (AID 175); details: S. cerevisiae mlh1 rad18 strain growth inhibition, hits give high values
# Method in brief: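 Genetically defined yeast (DNA repair-deficient) exposed to compounds; growth inhibition determined relative to vehicle.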
# [15] = NCI Yeast Anticancer Drug Screen. Data for the rad18 strain (AID 177); details: S. cerevisiae rad18 mutant growth inhibition, hits give high values
# Method in brief: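 Vehicle-treated cultures served as the baseline for scoring compound-induced growth inhibition in DNA-repair-mutant yeast.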
# [16] = at 5.0 µM (retest, dose inferred, filed as 0.5)
# [17] = at 50.0 µM (retest, dose inferred, filed as 5.0)
compound,measurement,setting,value
c1ccc2c(c1)-c1nc3ccccc3cc1C2N1CCOCC1 (stereo unspecified),growth inhibition,[1]; at 1.2 µM,-2%
same,growth inhibition,[1]; at 3.7 µM,1%
same,growth inhibition,[1]; at 11.0 µM,4%
same,growth inhibition,[1]; at 33.0 µM,8%
same,growth inhibition,[1]; at 100.0 µM,16%
same,growth inhibition,[2]; at 1.2 µM,1%
same,growth inhibition,[2]; at 3.7 µM,2%
same,growth inhibition,[2]; at 11.0 µM,4%
same,growth inhibition,[2]; at 33.0 µM,2%
same,growth inhibition,[2]; at 100.0 µM,5%
same,growth inhibition,[3]; at 1.2 µM,6%
same,growth inhibition,[3]; at 3.7 µM,25%
same,growth inhibition,[3]; at 11.0 µM,51%
same,growth inhibition,[3]; at 33.0 µM,68%
same,growth inhibition,[3]; at 100.0 µM,77% (active)
same,growth inhibition,[4]; at 1.2 µM,0%
same,growth inhibition,[4]; at 3.7 µM,-1%
same,growth inhibition,[4]; at 11.0 µM,-1%
same,growth inhibition,[4]; at 33.0 µM,3%
same,growth inhibition,[4]; at 100.0 µM,17%
same,growth inhibition,[5]; at 1.2 µM,0%
same,growth inhibition,[5]; at 3.7 µM,-1%
same,growth inhibition,[5]; [16],-6%
same,growth inhibition,[5]; at 11.0 µM,10%
same,growth inhibition,[5]; at 33.0 µM,9%
same,growth inhibition,[5]; [17],55%
same,growth inhibition,[5]; at 50.0 µM,72.7% (active)
same,growth inhibition,[5]; at 100.0 µM,17%
same,growth inhibition,[6]; at 1.2 µM,1%
same,growth inhibition,[6]; at 3.7 µM,1%
same,growth inhibition,[6]; [16],4%
same,growth inhibition,[6]; at 11.0 µM,2%
same,growth inhibition,[6]; at 33.0 µM,5%
same,growth inhibition,[6]; [17],8%
same,growth inhibition,[6]; at 50.0 µM,13.2%
same,growth inhibition,[6]; at 100.0 µM,17%
same,growth inhibition,[7]; [16],-13%
same,growth inhibition,[7]; [17],65%
same,growth inhibition,[7]; at 50.0 µM,70.5% (active)
same,growth inhibition,[8]; at 1.2 µM,-6%
same,growth inhibition,[8]; at 3.7 µM,-2%
same,growth inhibition,[8]; at 11.0 µM,-10%
same,growth inhibition,[8]; at 33.0 µM,-8%
same,growth inhibition,[8]; at 100.0 µM,-3%
same,growth inhibition,[9]; [16],-32%
same,growth inhibition,[9]; [17],13%
same,growth inhibition,[9]; at 50.0 µM,3.95%
same,growth inhibition,[10]; at 1.2 µM,3%
same,growth inhibition,[10]; at 3.7 µM,6%
same,growth inhibition,[10]; [16],7%
same,growth inhibition,[10]; at 11.0 µM,-17%
same,growth inhibition,[10]; at 33.0 µM,29%
same,growth inhibition,[10]; [17],34%
same,growth inhibition,[10]; at 50.0 µM,49.2%
same,growth inhibition,[10]; at 100.0 µM,27%
same,growth inhibition,[11]; at 1.2 µM,-1%
same,growth inhibition,[11]; at 3.7 µM,1%
same,growth inhibition,[11]; at 11.0 µM,2%
same,growth inhibition,[11]; at 33.0 µM,7%
same,growth inhibition,[11]; at 100.0 µM,26%
same,growth inhibition,[12]; at 1.2 µM,3%
same,growth inhibition,[12]; at 3.7 µM,3%
same,growth inhibition,[12]; at 11.0 µM,3%
same,growth inhibition,[12]; at 33.0 µM,-10%
same,growth inhibition,[12]; at 100.0 µM,28%
same,growth inhibition,[13]; at 1.2 µM,2%
same,growth inhibition,[13]; at 3.7 µM,4%
same,growth inhibition,[13]; at 11.0 µM,8%
same,growth inhibition,[13]; at 33.0 µM,18%
same,growth inhibition,[13]; at 100.0 µM,38%
same,growth inhibition,[14]; [16],-1%
same,growth inhibition,[14]; [17],47%
same,growth inhibition,[14]; at 50.0 µM,61.1%
same,growth inhibition,[15]; at 1.2 µM,7%
same,growth inhibition,[15]; at 3.7 µM,5%
same,growth inhibition,[15]; at 11.0 µM,12%
same,growth inhibition,[15]; at 33.0 µM,11%
same,growth inhibition,[15]; at 100.0 µM,6%
CC(C(=O)N1C(=O)N(C(=O)[C@H](C)C(O)c2ccccc2)[C@H](c2ccccc2)[C@H]1c1ccccc1)[C@@H](O)c1ccccc1 (stereo partly specified),growth inhibition,[1]; at 1.2 µM,-1%
same,growth inhibition,[1]; at 3.7 µM,-2%
same,growth inhibition,[1]; at 11.0 µM,11%
same,growth inhibition,[1]; at 33.0 µM,37%
same,growth inhibition,[1]; at 100.0 µM,62%
same,growth inhibition,[2]; at 1.2 µM,1%
same,growth inhibition,[2]; at 3.7 µM,-1%
same,growth inhibition,[2]; at 11.0 µM,-2%
same,growth inhibition,[2]; at 33.0 µM,17%
same,growth inhibition,[2]; at 100.0 µM,36%
same,growth inhibition,[3]; at 1.2 µM,-4%
same,growth inhibition,[3]; at 3.7 µM,-4%
same,growth inhibition,[3]; at 11.0 µM,-1%
same,growth inhibition,[3]; at 33.0 µM,-3%
same,growth inhibition,[3]; at 100.0 µM,-11%
same,growth inhibition,[4]; at 1.2 µM,-6%
same,growth inhibition,[4]; at 3.7 µM,-9%
same,growth inhibition,[4]; at 11.0 µM,4%
same,growth inhibition,[4]; at 33.0 µM,25%
same,growth inhibition,[4]; at 100.0 µM,59%
same,growth inhibition,[5]; at 1.2 µM,-7%
same,growth inhibition,[5]; at 3.7 µM,-15%
same,growth inhibition,[5]; [16],-5%
same,growth inhibition,[5]; at 11.0 µM,-9%
same,growth inhibition,[5]; at 33.0 µM,41%
same,growth inhibition,[5]; [17],39%
same,growth inhibition,[5]; at 50.0 µM,80.1% (active)
same,growth inhibition,[5]; at 100.0 µM,56%
same,growth inhibition,[6]; at 1.2 µM,-5%
same,growth inhibition,[6]; at 3.7 µM,-1%
same,growth inhibition,[6]; [16],-14%
same,growth inhibition,[6]; at 11.0 µM,8%
same,growth inhibition,[6]; at 33.0 µM,33%
same,growth inhibition,[6]; [17],51%
same,growth inhibition,[6]; at 50.0 µM,73.2% (active)
same,growth inhibition,[6]; at 100.0 µM,55%
same,growth inhibition,[7]; [16],-12%
same,growth inhibition,[7]; [17],38%
same,growth inhibition,[7]; at 50.0 µM,83.4% (active)
same,growth inhibition,[8]; at 1.2 µM,-11%
same,growth inhibition,[8]; at 3.7 µM,-13%
same,growth inhibition,[8]; at 11.0 µM,12%
same,growth inhibition,[8]; at 33.0 µM,36%
same,growth inhibition,[8]; at 100.0 µM,51%
same,growth inhibition,[9]; [16],71% (active)
same,growth inhibition,[9]; [17],59%
same,growth inhibition,[9]; at 50.0 µM,77.2% (active)
same,growth inhibition,[10]; at 1.2 µM,-4%
same,growth inhibition,[10]; at 3.7 µM,-3%
same,growth inhibition,[10]; [16],-27%
same,growth inhibition,[10]; at 11.0 µM,5%
same,growth inhibition,[10]; at 33.0 µM,23%
same,growth inhibition,[10]; [17],90% (active)
same,growth inhibition,[10]; at 50.0 µM,84.2% (active)
same,growth inhibition,[10]; at 100.0 µM,48%
same,growth inhibition,[11]; at 1.2 µM,-8%
same,growth inhibition,[11]; at 3.7 µM,-7%
same,growth inhibition,[11]; at 11.0 µM,4%
same,growth inhibition,[11]; at 33.0 µM,41%
same,growth inhibition,[11]; at 100.0 µM,62%
same,growth inhibition,[12]; at 1.2 µM,-3%
same,growth inhibition,[12]; at 3.7 µM,-4%
same,growth inhibition,[12]; at 11.0 µM,14%
same,growth inhibition,[12]; at 33.0 µM,45%
same,growth inhibition,[12]; at 100.0 µM,57%
same,growth inhibition,[13]; at 1.2 µM,-2%
same,growth inhibition,[13]; at 3.7 µM,2%
same,growth inhibition,[13]; at 11.0 µM,30%
same,growth inhibition,[13]; at 33.0 µM,65%
same,growth inhibition,[13]; at 100.0 µM,70% (active)
same,growth inhibition,[14]; [16],7%
same,growth inhibition,[14]; [17],37%
same,growth inhibition,[14]; at 50.0 µM,82.2% (active)
same,growth inhibition,[15]; at 1.2 µM,0%
same,growth inhibition,[15]; at 3.7 µM,6%
same,growth inhibition,[15]; at 11.0 µM,25%
same,growth inhibition,[15]; at 33.0 µM,45%
same,growth inhibition,[15]; at 100.0 µM,53%
